Here are results for ten compounds from PubChem BioAssay (NCATS).

In test [1] the target is Lysosomal acid glucosylceramidase (Homo sapiens) (UniProt P04062). The test can be described thus: Glucocerebrosidase-p2 (AID 348; in the data active means potency below about 10 µM; further: potency means the concentration at half of the fitted maximal effect). The note with it: purified GBA, blue fluorogenic substrate, 40 min. The essentials:
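Compounds titrated from 0.6 nM upwards against 0.2 nM enzyme in pH 5.9 citric acid/KH2PO4, taurocholate, tween-20; blue fluorogenic substrate 80 uM, 40 min room temperature, stopped and read Ex 365/Em 440 for AC50.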

Test [2] is described as follows: Stat Signaling Pathway (AID 446).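 Further: ME-180 cervical cancer cells given 40 pM IL-6 alongside compound; SIE-controlled beta-lactamase reporter measured as 460/530 nm FRET emission ratio; on the % scale 0 is the no-effect control and ±100 the full control effect.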 The note with it: ME-180 SIE beta-lactamase reporter, IL-6 stimulated, 5 h; at 7.69 µM (top of the series) unless noted. In a few lines:
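Reporter line: ME-180 cervical carcinoma, SIE-beta-lactamase. Treatment: compound with 40 pM IL-6, 5 hrs, 37 C, in low-serum OPTI-MEM with 10 mM HEPES pH 7.3. Detection: 460/530 nm fluorescence.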

Test [3] deals with Glucocorticoid receptor (Homo sapiens) (UniProt P04150). Kind of test: GR-GFP Redistribution (AID 450;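 active means compounds whose dose series gives a full or clear partial fitted curve of increased nuclear translocation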; further: potency means the concentration at half of the fitted maximal effect). The note with it: U2OS GR-GFP nuclear translocation, laser cytometry, 2 h.
Sequence of Glucocorticoid receptor (Homo sapiens) (P04150 whole entry, looked up): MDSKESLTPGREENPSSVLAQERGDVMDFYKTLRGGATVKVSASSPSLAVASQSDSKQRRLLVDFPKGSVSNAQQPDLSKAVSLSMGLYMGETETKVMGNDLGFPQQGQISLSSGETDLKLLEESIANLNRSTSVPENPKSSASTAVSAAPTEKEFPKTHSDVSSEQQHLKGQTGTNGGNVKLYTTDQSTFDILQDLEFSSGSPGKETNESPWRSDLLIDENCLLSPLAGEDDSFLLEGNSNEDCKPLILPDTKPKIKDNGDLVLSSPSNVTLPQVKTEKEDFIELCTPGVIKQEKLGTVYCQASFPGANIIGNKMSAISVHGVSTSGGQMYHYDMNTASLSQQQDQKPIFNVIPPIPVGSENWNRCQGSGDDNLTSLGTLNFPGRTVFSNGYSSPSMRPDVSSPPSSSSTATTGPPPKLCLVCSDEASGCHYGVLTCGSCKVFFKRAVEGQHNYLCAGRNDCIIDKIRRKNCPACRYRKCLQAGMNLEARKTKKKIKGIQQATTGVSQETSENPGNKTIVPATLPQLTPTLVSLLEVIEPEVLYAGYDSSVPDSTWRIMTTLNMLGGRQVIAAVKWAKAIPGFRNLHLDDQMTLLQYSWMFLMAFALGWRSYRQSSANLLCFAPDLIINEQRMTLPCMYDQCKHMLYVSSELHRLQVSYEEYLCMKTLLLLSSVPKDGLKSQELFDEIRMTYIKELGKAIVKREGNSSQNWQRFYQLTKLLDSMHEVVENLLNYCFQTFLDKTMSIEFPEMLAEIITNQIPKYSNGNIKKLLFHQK
Test [4] has the same target. Kind of test: GR-EFC Redistribution (AID 451; calls by dose curve; further: potency means the concentration at half of the fitted maximal effect). The note with it: CHO-K1 GR-EFC translocation, beta-gal luminescence, 2 h. The essentials:
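CHO-K1 cells stably expressing nuclear-localized β-gal enzyme acceptor and GR fused C-terminally to the enzyme donor fragment; ligand-driven nuclear translocation restores β-gal by complementation. Compounds titrated up to 46 uM final, 2 h at 37 °C; luminescence read.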

Test [5] deals with Mitogen-activated protein kinase 10 (Mus musculus) (UniProt Q61831). Kind of test: JNK3 AlphaScreen Assay (AID 530).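 Further: kinase came from lysate of stimulated human HepG2 cells; signal reports phosphorylation of biotinylated GST-cJun 1-79 at Ser73 with 10 µM ATP; on the % scale 0 is the no-effect control and ±100 the full control effect.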 The note with it: JNK3 lysate, c-Jun phosphorylation; series mostly up to 11.4 µM. In a few lines:
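Inhibitors reduce antibody binding to phosphorylated biotin-cJun, lowering AlphaScreen luminescence. Lysates from HepG2 cells pre-activated by IL-1beta plus TNF-alpha supplied JNK3; compounds were titrated.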

For test [6], the target named is 3',5'-cyclic-AMP phosphodiesterase 4B (Homo sapiens) (UniProt Q07343). The test can be described thus: qHTS Assay for Inhibitors of PDE-IV (AID 607; active means well fitted activation curve with a large enough effect in the main read-out, with a control signal flat, not every such curve was filed as active; further: % of control where 0% means no effect). The note with it: HEK293 ACTOne CNG channel cells, membrane potential fluorescence; series mostly up to 22.9 µM. In a few lines:
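Cell-based read-out of cAMP via a modified cyclic nucleotide-gated channel and membrane potential dye (535/590 nm) in HEK293 cells expressing PDE4 endogenously. Compounds tested up to 22.9 uM final; 100 uM RO 20-1724 reference.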

A short description of test [7]: qHTS profiling for inhibitors of Plasmodium falciparum proliferation (AID 504749; active means well fitted curve in the direction sought with a large enough effect; an effect the other way counts as inactive or inconclusive;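 further: 0% = DMSO vehicle and full inhibition = artemisinin control; nearly all actives have a fitted effect of over 60% in size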). The note with it: P. falciparum in erythrocytes, SYBR Green DNA, 72 h; at 28.7 µM (top of the series); parasite line A. In a few lines: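 Parasite proliferation within erythrocytes, 72 h exposure. Endpoint: SYBR Green I fluorescence after overnight lysis at room temperature. Controls: 0.29 uM artemisinin, DMSO.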

For test [8], the target named is Cytochrome P450 1A2 (Homo sapiens) (UniProt P05177). Kind of test: p450-cyp1a2 (AID 410; calls by dose curve; further: potency means the concentration at half of the fitted maximal effect). The note with it: recombinant CYP1A2, luciferin-ME demethylation, luminescence; series mostly up to 11.4 µM. In a few lines: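 20nM CYP1A2 with 100uM Luciferin-ME (at Km) in 100mM KPO4; compound preincubated 10 min, NADPH regeneration added, 60 min at room temperature. Luciferin quantified by luminescence after detection reagent; normalized to 57 uM furafylline.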
Sequence of Cytochrome P450 1A2 (Homo sapiens) (P05177 whole entry, looked up): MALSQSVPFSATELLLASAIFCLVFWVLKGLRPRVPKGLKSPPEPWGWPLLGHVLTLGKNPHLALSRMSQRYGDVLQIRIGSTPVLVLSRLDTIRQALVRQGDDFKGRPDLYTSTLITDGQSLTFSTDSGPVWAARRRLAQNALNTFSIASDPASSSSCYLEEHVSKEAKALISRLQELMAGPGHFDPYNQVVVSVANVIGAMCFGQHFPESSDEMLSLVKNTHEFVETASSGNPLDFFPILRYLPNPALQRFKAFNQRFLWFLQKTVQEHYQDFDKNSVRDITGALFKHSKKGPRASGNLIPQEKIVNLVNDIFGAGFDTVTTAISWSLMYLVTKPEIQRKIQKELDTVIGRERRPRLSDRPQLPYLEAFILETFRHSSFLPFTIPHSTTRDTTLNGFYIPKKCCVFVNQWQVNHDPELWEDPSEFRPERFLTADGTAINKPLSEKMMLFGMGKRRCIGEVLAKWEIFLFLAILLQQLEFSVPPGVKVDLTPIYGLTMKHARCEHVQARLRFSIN

Test [9] can be described thus: NFAT Signaling Pathway (AID 444).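 Further: carbachol stimulus at about its EC50 of 1 µM final; on the % scale 0 is the no-effect control and ±100 the full control effect.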 The note with it: Jurkat NFAT-bla M1, carbachol, beta-lactamase ratio, 5 h; at 7.69 µM (top of the series) unless noted. In a few lines:
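Jurkat cells carrying an NFAT-driven β-lactamase reporter and co-transfected muscarinic M1 receptor were treated with compound plus carbachol (1 uM final, an EC50 level) for 5 h at 37 °C. CCF4 loading followed for 1 h at RT; 460/530 nm ratio gave %activity.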

Test [10] concerns the target Cytochrome P450 3A4 (Homo sapiens) (UniProt P08684). The test can be described thus: qHTS Assay for Activators of Cytochrome P450 3A4 (AID 885; active means well fitted curve in the direction sought with a large enough effect; an effect the other way counts as inactive or inconclusive; further: nearly all actives have a fitted effect of over 65% in size). The note with it: recombinant CYP3A4, Luciferin-PPXE luminescence, 60 min; series mostly up to 11.4 µM. The essentials:
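Signal was normalized against complete inhibition by 57 uM ketoconazole. The reaction used 20nM CYP3A4 with 25uM Luciferin-PPXE, 10-min compound preincubation and a 60-min NADPH-supported step at RT.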
A general note: qHTS replaces the single test concentration by a dilution series.

In test [11] the target is Cytochrome P450 2C9 (Homo sapiens) (UniProt P11712). The test can be described thus: qHTS Assay for Inhibitors and Substrates of Cytochrome P450 2C9 (AID 883; active means well fitted curve in the direction sought with a large enough effect; an effect the other way counts as inactive or inconclusive; further: potency means the concentration at half of the fitted maximal effect; nearly all actives have a fitted effect of over 60% in size). The note with it: recombinant CYP2C9, luciferin-H luminescence, 60 min; series mostly up to 11.4 µM. In a few lines: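 CYP2C9 deoxyluciferin hydroxylation, 37C, 60 min with NADPH regeneration; 10nM enzyme, 100uM Luciferin-H (KM). Glo detection reagent stopped reaction; luminescence normalized to sulphaphenazole (57uM) full inhibition.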
Sequence of Cytochrome P450 2C9 (Homo sapiens) (P11712 whole entry, looked up): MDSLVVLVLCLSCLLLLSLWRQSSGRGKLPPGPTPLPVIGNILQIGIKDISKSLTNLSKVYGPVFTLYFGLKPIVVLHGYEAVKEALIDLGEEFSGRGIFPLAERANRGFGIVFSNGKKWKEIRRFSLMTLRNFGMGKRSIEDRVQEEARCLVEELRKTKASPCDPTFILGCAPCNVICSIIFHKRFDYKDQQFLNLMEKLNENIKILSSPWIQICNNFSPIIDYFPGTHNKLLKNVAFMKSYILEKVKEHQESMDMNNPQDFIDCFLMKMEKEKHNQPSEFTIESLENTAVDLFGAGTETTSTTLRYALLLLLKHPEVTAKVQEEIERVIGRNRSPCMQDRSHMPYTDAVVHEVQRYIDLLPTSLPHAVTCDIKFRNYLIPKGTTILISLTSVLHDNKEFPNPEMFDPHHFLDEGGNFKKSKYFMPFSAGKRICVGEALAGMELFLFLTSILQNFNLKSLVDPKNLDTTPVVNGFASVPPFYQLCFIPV

In test [12] the target is Cytochrome P450 2C19 (Homo sapiens) (UniProt P33261). The test can be described thus: qHTS Assay for Inhibitors and Substrates of Cytochrome P450 2C19 (AID 899; active means well fitted curve in the direction sought with a large enough effect; an effect the other way counts as inactive or inconclusive; further: potency means the concentration at half of the fitted maximal effect; nearly all actives have a fitted effect of over 60% in size). The note with it: recombinant CYP2C19, luciferin-H EGE luminescence; series mostly up to 11.4 µM. The essentials: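 In 50mM KPO4, the reaction held 5nM enzyme and KM-level (10uM) Luciferin-H EGE; it ran 60 min at 37C after NADPH regeneration and a 10 min compound preincubation. Luminescence values were scaled to 57uM ketoconazole as complete inhibition.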
Sequence of Cytochrome P450 2C19 (Homo sapiens) (P33261 whole entry, looked up): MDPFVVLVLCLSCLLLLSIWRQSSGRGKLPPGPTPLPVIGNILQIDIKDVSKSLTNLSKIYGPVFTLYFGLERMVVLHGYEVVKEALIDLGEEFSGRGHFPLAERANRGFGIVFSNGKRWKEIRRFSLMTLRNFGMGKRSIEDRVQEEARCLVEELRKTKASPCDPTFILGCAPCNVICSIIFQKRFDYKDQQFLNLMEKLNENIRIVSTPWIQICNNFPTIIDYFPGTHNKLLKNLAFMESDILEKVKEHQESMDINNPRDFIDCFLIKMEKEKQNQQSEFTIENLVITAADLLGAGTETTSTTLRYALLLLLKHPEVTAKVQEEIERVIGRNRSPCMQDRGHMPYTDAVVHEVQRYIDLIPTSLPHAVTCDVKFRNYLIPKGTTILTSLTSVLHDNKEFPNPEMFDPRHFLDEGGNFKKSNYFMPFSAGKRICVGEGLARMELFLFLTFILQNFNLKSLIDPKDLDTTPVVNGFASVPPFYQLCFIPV

A number with no mark means an inactive call. Records with an inconclusive call do not appear. Activity calls are given as the source filed them. Unless noted, the call rests on the fitted dose curve; in most records, active means well fitted curve in either direction with a large enough effect (not every such curve was filed as active); inconclusive means small, poorly fitted or top-dose-only effect, or another doubt; inactive means flat fitted curve, though single readings scatter.

Sequence of 3',5'-cyclic-AMP phosphodiesterase 4B (Homo sapiens) (Q07343 whole entry, looked up): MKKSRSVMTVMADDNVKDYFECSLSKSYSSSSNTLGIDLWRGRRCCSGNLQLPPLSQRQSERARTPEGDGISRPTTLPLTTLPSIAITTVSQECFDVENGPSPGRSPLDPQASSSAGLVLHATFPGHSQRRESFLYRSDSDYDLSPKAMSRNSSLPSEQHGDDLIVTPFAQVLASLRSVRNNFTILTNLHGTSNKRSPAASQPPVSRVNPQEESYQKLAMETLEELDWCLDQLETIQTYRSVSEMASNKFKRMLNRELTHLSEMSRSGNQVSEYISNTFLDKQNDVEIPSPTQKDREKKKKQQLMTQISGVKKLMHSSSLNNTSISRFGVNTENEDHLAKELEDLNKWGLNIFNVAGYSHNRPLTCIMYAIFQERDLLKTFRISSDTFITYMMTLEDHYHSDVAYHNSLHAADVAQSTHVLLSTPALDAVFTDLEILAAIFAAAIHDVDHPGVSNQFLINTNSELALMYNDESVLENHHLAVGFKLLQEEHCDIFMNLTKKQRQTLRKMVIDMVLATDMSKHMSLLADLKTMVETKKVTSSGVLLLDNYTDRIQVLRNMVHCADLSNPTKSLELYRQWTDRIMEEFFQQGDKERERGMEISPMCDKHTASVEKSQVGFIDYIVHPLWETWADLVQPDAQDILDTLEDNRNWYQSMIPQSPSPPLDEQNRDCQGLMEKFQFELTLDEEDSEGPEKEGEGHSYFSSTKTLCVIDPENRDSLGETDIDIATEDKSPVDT
Sequence of Lysosomal acid glucosylceramidase (Homo sapiens) (P04062 whole entry, looked up): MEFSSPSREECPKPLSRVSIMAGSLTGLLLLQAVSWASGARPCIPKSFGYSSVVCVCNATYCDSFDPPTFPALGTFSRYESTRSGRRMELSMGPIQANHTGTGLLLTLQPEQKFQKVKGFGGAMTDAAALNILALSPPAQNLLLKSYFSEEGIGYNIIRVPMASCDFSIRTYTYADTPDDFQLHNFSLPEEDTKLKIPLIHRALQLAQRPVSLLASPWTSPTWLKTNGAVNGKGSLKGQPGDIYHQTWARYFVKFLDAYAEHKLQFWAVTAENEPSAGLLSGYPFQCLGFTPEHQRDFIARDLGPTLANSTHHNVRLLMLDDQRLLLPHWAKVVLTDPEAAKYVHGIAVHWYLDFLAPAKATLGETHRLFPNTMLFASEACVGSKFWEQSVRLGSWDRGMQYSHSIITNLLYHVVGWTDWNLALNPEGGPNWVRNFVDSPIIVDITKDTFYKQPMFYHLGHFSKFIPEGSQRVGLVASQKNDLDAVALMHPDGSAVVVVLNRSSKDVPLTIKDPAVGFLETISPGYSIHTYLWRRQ
Sequence of Cytochrome P450 3A4 (Homo sapiens) (P08684 whole entry, looked up): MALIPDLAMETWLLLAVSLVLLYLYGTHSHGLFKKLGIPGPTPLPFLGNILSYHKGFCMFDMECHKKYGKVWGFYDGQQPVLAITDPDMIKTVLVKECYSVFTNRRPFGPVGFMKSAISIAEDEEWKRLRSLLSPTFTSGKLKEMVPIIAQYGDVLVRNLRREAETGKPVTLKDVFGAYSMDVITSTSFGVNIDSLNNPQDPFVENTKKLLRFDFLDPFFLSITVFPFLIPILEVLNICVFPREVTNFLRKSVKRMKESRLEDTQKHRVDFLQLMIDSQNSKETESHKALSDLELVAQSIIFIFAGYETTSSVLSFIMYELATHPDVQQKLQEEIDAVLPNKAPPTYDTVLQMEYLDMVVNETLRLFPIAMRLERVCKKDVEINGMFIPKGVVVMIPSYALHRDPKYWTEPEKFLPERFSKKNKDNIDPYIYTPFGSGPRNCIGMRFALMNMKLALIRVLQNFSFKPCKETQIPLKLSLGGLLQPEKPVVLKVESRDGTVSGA

`OC[C@H](S)CS`: the Potency in [1] is > 11.4 µM; in test [3], > 46 µM; in test [4], > 9.22 µM. The results for the activity, negative = inhibition in test [2] and in test [7] were 5.31% and -3.06%, respectively. For the same compound, the Potency entry in test [5] and in [6] was “inactive” throughout.
For `Nc1ncnc2c([C@@H]3O[C@@H](CO)[C@H](O)[C@@H]3O)nsc12`, the Potency in [1] was > 11.4 µM; in [3], > 46 µM; in test [4] it was > 9.22 µM. In addition, the activity change, negative = inhibition in test [8] was -16.8% [at 2.29 µM]. The Potency result in test [5] and in test [6] was “inactive” throughout.
Regarding `O=[N+]([O-])c1ccc(S(=O)(=O)Cc2ccccc2)c([N+](=O)[O-])c1`, the Potency in test [1] was > 11.4 µM; in [4], > 9.22 µM. Also, the activity change, negative = inhibition in [9] was -88.3% (active). Also, the Potency result in [5] was “inactive”.
Take `COc1ccc(C(=O)[C@H](Br)[C@H](Br)C(=O)O)cc1`: the Potency is > 11.4 µM in test [1], 3.98 µM (active) in test [8], > 46 µM in [3] and > 9.22 µM in [4]. Further, the Potency entry in test [5] and in test [6] was “inactive” throughout.
In the case of `O=c1c(CCc2ccccc2)nc2cnc(Oc3ccccc3)nc2n1C[C@H]1CCCO1`, the Potency is > 11.4 µM in test [1], > 9.22 µM in test [3] and > 46 µM in [4]. The activity change, negative = inhibition in test [9] is -10.8%. For the same compound, in test [2], the activity, negative = inhibition was -18.9%. Further, the Potency entry in test [6] and in test [10] was “inactive” in each case.
With `COc1ccc(Cc2ccc3[nH]c(=O)cc(C)c3c2)cc1S(=O)(=O)O`, the Potency was > 11.4 µM in [1], > 46 µM in test [3] and > 9.22 µM in [4]. In test [9], the activity change, negative = inhibition is 8.36%. Moreover, the activity, negative = inhibition in test [2] is 5.41%. The Potency entry in [5] and in [6] was “inactive” throughout.
On to `CN1CCN(c2ncc3nc(-c4ccccc4)c(=O)n(Cc4ccc(F)cc4)c3n2)CC1`, for which the Potency in [1] is > 11.4 µM; in [3] it was > 9.22 µM; in [4], > 46 µM. In addition, the Potency result in test [8], in test [5] and in test [6] was “inactive” throughout.
For the compound `O=C1/C(=C/c2ccccc2)[C@@H](NC2CCCCC2)c2ccccc21`, the Potency in test [1] was > 11.4 µM; in test [8], 1 µM (active); in test [4], > 9.22 µM; in [11], 3.98 µM (active); in test [12] it was 1.26 µM (active). The Potency entry in test [5], in test [6] and in [10] was “inactive” in each case.
With `COc1ccc(Oc2ncc3nc(-c4ccc(Cl)cc4)c(=O)n(CCC#N)c3n2)cc1`, the results for the Potency in [1], in test [3] and in test [4] were > 11.4 µM, > 46 µM and > 46 µM, respectively. In test [9], the activity change, negative = inhibition was 0.455%. In test [2], the activity, negative = inhibition was -7.87%. Moreover, the Potency result in test [5] and in test [6] was “inactive” each time.
Take `N#CCCn1c(=O)c(-c2ccc(F)cc2)nc2cnc(Oc3ccccc3)nc21`: the results for the Potency in test [1], in test [3] and in test [4] were > 11.4 µM, > 9.22 µM and > 46 µM, respectively. The activity change, negative = inhibition in test [9] was -6.96%. The activity, negative = inhibition in [2] is -5.37%. The Potency result in [5] and in test [6] was “inactive” throughout.
